# Assay results published in PubChem BioAssay.
# Measured potencies and affinities stand elsewhere. Records with an inconclusive call do not appear. Calls of active or inactive are those of the source. The rule behind the calls is not given here.
# Experiment: IGROV1 cell killing – plate reader, dry powder samples, PAX8 inhibitor project, dose response (AID 743043);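 note: more negative means fewer viable cells or more cytotoxicity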
# Settings: IGROV1 ovarian cancer cell cytotoxicity; series mostly up to 35 µM; activity change, negative = cytotoxicity: at the top concentration
row,Structure (SMILES),"activity change, negative = cytotoxicity"
1,Cc1cccc(S(=O)(=O)N2CC[C@@H]3[C@H](CO)Nc4ccc(C5=CCCCC5)cc4[C@@H]32)c1,23.3% (inactive)
2,C[C@H]1CN([C@@H](C)CO)C(=O)c2c(c3ccccc3n2C)-c2ccccc2CO[C@@H]1CN(C)Cc1ccc(-c2ccccc2)cc1,-9.67% [at 30 µM] (inactive)
3,C[C@@H]1CN([C@@H](C)CO)C(=O)c2c(c3ccccc3n2C)-c2ccccc2CO[C@H]1CN(C)C(=O)Nc1ccc2c(c1)OCO2,0.3% (inactive)
4,CN1c2ccc(C#Cc3cccnc3)cc2[C@@H]2[C@@H](CCN2C(=O)Cc2cccnc2)[C@@H]1CO,-7.38% (inactive)
5,C[C@@H]1CN([C@@H](C)CO)C(=O)c2cc(NS(=O)(=O)c3ccc(F)cc3)ccc2O[C@@H](C)CCCCO[C@H]1CN(C)Cc1ccc(C(F)(F)F)cc1,4.71% (inactive)
6,C[C@@H]1CN([C@@H](C)CO)C(=O)c2cc(NC(=O)Nc3ccc(C(F)(F)F)cc3)ccc2O[C@@H](C)CCCCO[C@H]1CN(C)Cc1ccc(Cl)c(Cl)c1,-0.123% (inactive)
7,C[C@H](CO)N1C[C@H](C)[C@@H](CN(C)Cc2ccc(C(F)(F)F)cc2)Oc2ccc(NS(=O)(=O)c3ccc(F)cc3)cc2CC1=O,15.5% [at 30 µM] (inactive)
8,C[C@@H]1CCCCO[C@@H](CN(C)C(=O)C2CCCCC2)[C@H](C)CN([C@H](C)CO)C(=O)c2cc(NS(=O)(=O)c3ccc(Cl)cc3)ccc2O1,2.3% (inactive)
9,COc1cccc(-c2ccc3c(c2)[C@@H]2[C@@H](CCN2C(=O)NC2CCCCC2)[C@H](CO)N3C)c1,0.261% (inactive)
10,C[C@@H]1CCCCO[C@@H](CN(C)Cc2ccccc2)[C@@H](C)CN([C@H](C)CO)C(=O)c2cc(NC(=O)Nc3ccc(C(F)(F)F)cc3)ccc2O1,-14.3% (inactive)
11,C[C@@H]1CN([C@H](C)CO)C(=O)Cc2cc(NC(=O)Nc3ccc(F)cc3)ccc2O[C@H]1CN(C)C(=O)Nc1ccc(C(F)(F)F)cc1,-7.05% (inactive)
12,C[C@H](CO)N1C[C@H](C)[C@@H](CN(C)Cc2ccc(Oc3ccccc3)cc2)OCc2ccccc2-c2c(n(C)c3ccccc23)C1=O,-2.46% (inactive)
13,C[C@@H]1CCCCO[C@@H](CN(C)CC2CCCCC2)[C@@H](C)CN([C@@H](C)CO)C(=O)c2cc(NC(=O)Nc3ccc(C(F)(F)F)cc3)ccc2O1,-0.069% (inactive)
14,C[C@H]1CCCCO[C@H](CN(C)S(=O)(=O)c2ccc(Cl)cc2)[C@@H](C)CN([C@@H](C)CO)C(=O)c2cc(NS(=O)(=O)c3ccc(Cl)cc3)ccc2O1,3.92% (inactive)

# Experiment: OVCAR-3 cell viability loss – plate reader, dry powder samples, PAX8 inhibitor project, dose response (AID 743044)
# Settings: NIH:OVCAR-3 ovarian cancer cell viability; max activity: at 35 µM, hits give low values unless noted; series mostly up to 50 µM; activity change, negative = cytotoxicity: at the top concentration
row,Structure (SMILES),max activity
1,C[C@@H]1CCCCO[C@H](CN(C)Cc2ccc(C(F)(F)F)cc2)[C@H](C)CN([C@H](C)CO)C(=O)c2cc(NS(=O)(=O)c3ccc(F)cc3)ccc2O1,-10.2% (inactive)
2,C[C@@H]1CN([C@H](C)CO)C(=O)c2cc(NC(=O)c3ccncc3)ccc2O[C@@H](C)CCCCO[C@H]1CN(C)Cc1ccc(C(F)(F)F)cc1,"14.3% [at 0.5 µM, hits give low values] (inactive)"
3,O=C(C[C@H]1CC[C@H]2[C@@H](COC[C@@H](O)CN2S(=O)(=O)c2ccccc2Cl)O1)N1CCC(Cc2ccccc2)CC1,"32.6% [at 1 µM, hits give low values] (inactive)"
4,C[C@@H]1CN([C@@H](C)CO)C(=O)c2ccccc2-c2ccccc2CO[C@H]1CN(C)Cc1ccccc1C(F)(F)F,"28.3% [at 16 µM, hits give low values] (inactive)"
5,C[C@@H]1CN([C@@H](C)CO)S(=O)(=O)c2ccc(C#Cc3ccccc3F)cc2O[C@H]1CN(C)CC1CCOCC1,"-11.1% [at 8 µM, hits give low values] (inactive)"
6,C[C@@H]1CN([C@@H](C)CO)C(=O)Cc2cc(NC(=O)Nc3ccc(C(F)(F)F)cc3)ccc2O[C@H]1CN(C)S(=O)(=O)c1ccc(F)cc1,"16.6% [at 1 µM, hits give low values] (inactive)"
7,C[C@@H]1CCCCO[C@H](CN(C)C(=O)Nc2ccc(F)cc2)[C@@H](C)CN([C@@H](C)CO)C(=O)c2cc(NC(=O)Nc3ccc(C(F)(F)F)cc3)ccc2O1,"19.8% [at 0.26 µM, hits give low values] (inactive)"
8,C[C@@H]1CCCCO[C@@H](CN(C)Cc2ccc(C(F)(F)F)cc2)[C@H](C)CN([C@H](C)CO)C(=O)c2cc(NS(=O)(=O)c3ccc(Cl)cc3)ccc2O1,"-15.2% [at 1.1 µM, hits give low values] (inactive)"
9,C[C@@H]1CCCCO[C@@H](CN(C)C(=O)C2CCCCC2)[C@H](C)CN([C@H](C)CO)C(=O)c2cc(NC(=O)Nc3ccc(F)cc3)ccc2O1,-21.5% (inactive)
10,C[C@H](CO)N1C[C@H](C)[C@H](CN(C)Cc2ccc(Cl)c(Cl)c2)Oc2c(NS(=O)(=O)c3ccc(Cl)cc3)cccc2C1=O,53.6% (inactive)
11,C[C@@H]1CCCCO[C@@H](CN(C)Cc2ccc(Cl)c(Cl)c2)[C@H](C)CN([C@@H](C)CO)C(=O)c2cc(NC(=O)Cc3ccccc3)ccc2O1,"-29.2% [at 16 µM, hits give low values] (inactive)"
12,C[C@H](CO)N1C[C@H](C)[C@H](CN(C)Cc2ccc3c(c2)OCO3)Oc2ccc(NC(=O)Nc3cccc4ccccc34)cc2C1=O,"49.4% [at 4.2 µM, hits give low values] (inactive)"
13,COc1ccccc1-c1ccc2c(c1)[C@H]1[C@H](CCN1S(=O)(=O)c1ccccc1F)[C@H](CO)N2,-17.4% (inactive)
14,C[C@@H]1CN([C@H](C)CO)C(=O)c2cc(NC(=O)c3ccccc3)ccc2O[C@@H](C)CCCCO[C@H]1CN(C)Cc1ccc(C(F)(F)F)cc1,"-5.41% [at 0.5 µM, hits give low values] (inactive)"
15,C[C@H]1CCCCO[C@@H](CN(C)C(=O)c2ccccc2)[C@@H](C)CN([C@@H](C)CO)C(=O)c2cc(NC(=O)Nc3ccc(C(F)(F)F)cc3)ccc2O1,"13.2% [at 1.1 µM, hits give low values] (inactive)"
16,Cc1ccc(S(=O)(=O)N(C)C[C@H]2Oc3c(NC(=O)Nc4ccc(F)cc4)cccc3C(=O)N([C@@H](C)CO)C[C@H]2C)cc1,-10.2% (inactive)

row,Structure (SMILES),max activity
1,O=S(=O)(c1ccc(F)cc1)N1C[C@H]2[C@@H](c3ccccc31)[C@H](CO)N2Cc1ccccc1Cl,16.9% (inactive)
2,Cc1ccc(S(=O)(=O)N(C)C[C@H]2OCCCC[C@@H](C)Oc3ccc(NS(=O)(=O)c4ccc(F)cc4)cc3C(=O)N([C@@H](C)CO)C[C@H]2C)cc1,"-18.9% [at 0.5 µM, hits give low values] (inactive)"
3,C[C@H](CO)N1C[C@H](C)[C@@H](CN(C)CC2CCCCC2)Oc2ccc(NC(=O)Nc3ccc4c(c3)OCO4)cc2CC1=O,"15.5% [at 1 µM, hits give low values] (inactive)"
4,O=C(C[C@@H]1C[C@H]2c3cc(NC(=O)C4CCOCC4)ccc3O[C@H]2[C@H](CO)O1)NCc1ccc(Oc2ccccc2)cc1,"-20% [at 8 µM, hits give low values] (inactive)"
5,C[C@H]1CCCCO[C@@H](CN(C)Cc2ccc(C(F)(F)F)cc2)[C@@H](C)CN([C@@H](C)CO)C(=O)c2cc(NS(=O)(=O)c3cccs3)ccc2O1,"-8.06% [at 4.2 µM, hits give low values] (inactive)"
6,C[C@H](CO)N1C[C@H](C)[C@@H](CN(C)Cc2ccc(Cl)c(Cl)c2)OCCCC[C@H](C)Oc2ccc(NC(=O)Nc3ccc(C(F)(F)F)cc3)cc2C1=O,"35.5% [at 2.1 µM, hits give low values] (inactive)"
7,C[C@@H]1CCCCO[C@H](CN(C)C(=O)C2CCCCC2)[C@@H](C)CN([C@@H](C)CO)C(=O)c2cc(NC(=O)Nc3ccccc3)ccc2O1,"37.9% [at 1 µM, hits give low values] (inactive)"
8,C[C@@H]1CN([C@H](C)CO)C(=O)Cc2cc(NC(=O)Nc3ccc(F)cc3)ccc2O[C@@H]1CN(C)Cc1ccc(Cl)c(Cl)c1,27.5% (inactive)
9,C[C@H]1CN([C@@H](C)CO)C(=O)CCCn2nncc2CO[C@@H]1CN(C)C(=O)Nc1ccc(-c2cccs2)cc1,-29.9% (inactive)
10,C[C@@H]1CCCCO[C@H](CN(C)CC2CCCCC2)[C@H](C)CN([C@H](C)CO)C(=O)c2cc(NS(=O)(=O)c3ccc(Cl)cc3)ccc2O1,10.1% (inactive)
11,Cc1cccc(S(=O)(=O)N2CC[C@@H]3[C@H](CO)Nc4ccc(C5=CCCCC5)cc4[C@@H]32)c1,"25.1% [at 1.1 µM, hits give low values] (inactive)"
12,C[C@H]1CN([C@@H](C)CO)C(=O)c2c(c3ccccc3n2C)-c2ccccc2CO[C@@H]1CN(C)Cc1ccc(-c2ccccc2)cc1,"59% [at 30 µM, hits give low values] (inactive)"
13,C[C@@H]1CN([C@@H](C)CO)C(=O)c2c(c3ccccc3n2C)-c2ccccc2CO[C@H]1CN(C)C(=O)Nc1ccc2c(c1)OCO2,"-21.8% [at 16 µM, hits give low values] (inactive)"
14,CN1c2ccc(C#Cc3cccnc3)cc2[C@@H]2[C@@H](CCN2C(=O)Cc2cccnc2)[C@@H]1CO,"17.5% [at 16 µM, hits give low values] (inactive)"
15,C[C@@H]1CN([C@@H](C)CO)C(=O)c2cc(NS(=O)(=O)c3ccc(F)cc3)ccc2O[C@@H](C)CCCCO[C@H]1CN(C)Cc1ccc(C(F)(F)F)cc1,"-20.3% [at 0.26 µM, hits give low values] (inactive)"
16,C[C@@H]1CN([C@@H](C)CO)C(=O)c2cc(NC(=O)Nc3ccc(C(F)(F)F)cc3)ccc2O[C@@H](C)CCCCO[C@H]1CN(C)Cc1ccc(Cl)c(Cl)c1,"-12.8% [at 0.26 µM, hits give low values] (inactive)"
